The source made the active and inactive calls. The calls were made as follows: active = hit-call score of the fitted dose curve at least 0.9, where 1 is the maximum; inactive = score below 0.9.

Read-out in experiment [1]: TIMP metallopeptidase inhibitor 2 (TIMP2), TIMP2 (gene 7077)
The experiment is described as follows: BSK_KF3CT_TIMP2: BioMAP Diversity Plus: KF3CT Assay for TIMP metallopeptidase inhibitor 2 (TIMP2) Biomarker Activity (AID 2283071). The settings on record: primary human keratinocytes with fibroblasts; actives raise or lower the signal. In a few lines: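 TIMP-2 measured by ELISA at 24 h in human keratinocyte/fibroblast primary co-cultures exposed to chemicals. Both increases and decreases were fitted against DMSO. Parallel cultures were stained with SRB for total protein as an overt-cytotoxicity check.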

Read-out in experiment [2]: Transforming growth factor beta 1 (TGFb1), TGFB1 (gene 7040)
Put plainly: BSK_KF3CT_TGFb1: BioMAP Diversity Plus: KF3CT Assay for Transforming growth factor beta 1 (TGFb1) Biomarker Activity (AID 2283072). The settings on record: primary human keratinocytes with fibroblasts; actives raise or lower the signal. In outline: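 ELISA quantifies TGF-b1 at 24 h post-dose in a primary human skin co-culture of keratinocytes and fibroblasts, with gain or loss judged against DMSO. Parallel SRB total-protein staining flags overt cytotoxicity.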

Read-out in experiment [3]: C-C motif chemokine 2 (Homo sapiens) (UniProt P13500)
The experiment is described as follows: BSK_KF3CT_MCP1: BioMAP Diversity Plus: KF3CT Assay for Monocyte Chemoattractant Protein 1 (MCP1/CCL2) Biomarker Activity (AID 2283073). The settings on record: primary human keratinocytes with fibroblasts; actives raise or lower the signal. In outline: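 Human keratinocyte plus foreskin fibroblast primary co-culture exposed to chemical for 24 h. MCP-1 levels measured by ELISA. Bidirectional curve fitting relative to DMSO negative control as baseline.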

Read-out in experiment [4]: Matrix Metallopeptidase 9 (MMP9), MMP9 (gene 4318)
Put plainly: BSK_KF3CT_MMP9: BioMAP Diversity Plus: KF3CT Assay for Matrix Metallopeptidase 9 (MMP9) Biomarker Activity (AID 2283074).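 As to AC50: MMP9 protein level quantified by ELISA in the co-culture.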 The settings on record: primary human keratinocytes with fibroblasts; actives raise or lower the signal. In a few lines:
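ELISA read-out of MMP-9 at 24 h post-dosing in a co-culture of human skin keratinocytes and foreskin fibroblasts. Gain or loss of signal was fitted in both directions against DMSO.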

Read-out in experiment [5]: urokinase plasminogen activator (uPA), PLAU (gene 5328)
The experiment is described as follows: BSK_KF3CT_uPA: BioMAP Diversity Plus: KF3CT Assay for urokinase plasminogen activator (uPA) Biomarker Activity (AID 2283075). The note with it: primary human keratinocytes with fibroblasts; actives raise or lower the signal. In a few lines: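 Skin co-culture (keratinocytes + foreskin fibroblasts), human primary; 24 h post-dose; uPA by ELISA; gain/loss fit vs DMSO baseline.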

Read-out in experiment [6]: CD40, CD40 (gene 958)
Put plainly: BSK_LPS_CD40: BioMAP Diversity Plus: LPS Assay for CD40 Biomarker Activity (AID 2283076). The note with it: primary human HUVEC with PBMC; actives raise or lower the signal. In a few lines:
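Primary human umbilical vein endothelial cells co-cultured with peripheral blood mononuclear cells, LPS-stimulated, were dosed with chemical and read 24 h later. CD40 levels were measured by ELISA and fitted bidirectionally against DMSO as negative control and baseline.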

Read-out in experiment [7]: E-selectin (Homo sapiens) (UniProt P16581)
The experiment is described as follows: BSK_LPS_Eselectin: BioMAP Diversity Plus: LPS Assay for Eselectin Biomarker Activity (AID 2283077). The settings on record: primary human HUVEC with PBMC; actives raise or lower the signal. In a few lines: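 Human umbilical vein endothelial cells co-cultured with peripheral blood mononuclear cells under LPS stimulation; E-selectin measured by ELISA 24 h after chemical dosing. Activity fitted bidirectionally against DMSO as negative control and baseline.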

Read-out in experiment [8]: Interleukin-8 (IL8), CXCL8 (gene 3576)
The experiment is described as follows: BSK_LPS_IL8: BioMAP Diversity Plus: LPS Assay for Interleukin-8 (IL8) Biomarker Activity (AID 2283078). The settings on record: primary human HUVEC with PBMC; actives raise or lower the signal. In a few lines: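 Human umbilical vein endothelial cells co-cultured with PBMC were stimulated with LPS; IL-8 levels were measured by ELISA 24 h after chemical dosing. Activity was fitted bidirectionally against DMSO as negative control and baseline.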

Experiment [9] in a line: BSK_LPS_SRB: Viability Assessment in the BioMAP Diversity Plus: LPS Assay (AID 2283079).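 Also: total protein by sulforhodamine B absorbance as a cytotoxicity measure; measured one day after compound addition.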 The note with it: primary human HUVEC with PBMC. In outline: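 Human umbilical vein endothelial cells co-cultured with PBMC (LPS system) were dosed for 24 h. Total protein was stained with 0.1% sulforhodamine B after 10% TCA fixation, read at 560 nm, and fitted bidirectionally against DMSO baseline.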

Read-out in experiment [10]: Interleukin-1 alpha (IL1a), IL1A (gene 3552)
The experiment is described as follows: BSK_LPS_IL1a: BioMAP Diversity Plus: LPS Assay for Interleukin-1 alpha (IL1a) Biomarker Activity (AID 2283080). The note with it: primary human HUVEC with PBMC; actives raise or lower the signal. In outline: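 Human umbilical vein endothelial cells co-cultured with peripheral blood mononuclear cells were LPS-stimulated and exposed to test chemicals for 24 h. IL-1 alpha was quantified by ELISA, with bidirectional curve fitting against DMSO as the negative control and baseline.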

Read-out in experiment [11]: Monocyte Chemoattractant Protein-1 (MCP1), CCL2 (gene 6347)
The experiment is described as follows: BSK_LPS_MCP1: BioMAP Diversity Plus: LPS Assay for Monocyte Chemoattractant Protein-1 (MCP1) Biomarker Activity (AID 2283081).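 As to AC50: co-culture stimulated with LPS; secreted MCP-1 protein quantified by ELISA in culture supernatant.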 The note with it: primary human HUVEC with PBMC; actives raise or lower the signal. In outline: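 HUVEC plus PBMC co-culture (human primary cells, LPS system) exposed to test chemical for 24 h; MCP-1 measured by ELISA. Bidirectional curve fitting against DMSO baseline; parallel SRB total-protein staining flags overt cytotoxicity.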

Experiment [12] in a line: BSK_LPS_PGE2: BioMAP Diversity Plus: LPS Assay for Prostaglandin E2 (PGE2) Biomarker Activity (AID 2283082).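 As to AC50: secreted prostaglandin E2 measured by ELISA in LPS-stimulated co-culture.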 The note with it: primary human HUVEC with PBMC; actives raise or lower the signal. In a few lines:
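PGE2 release measured by ELISA in an LPS-activated co-culture of human umbilical vein endothelial cells and peripheral blood mononuclear cells, read at 24 h post-dosing. DMSO served as baseline for bidirectional curve fitting.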

Read-out in experiment [13]: Macrophage colony-stimulating factor (MCSF), CSF1 (gene 1435)
Put plainly: BSK_LPS_MCSF: BioMAP Diversity Plus: LPS Assay for Macrophage colony-stimulating factor (MCSF) Biomarker Activity (AID 2283083). The settings on record: primary human HUVEC with PBMC; actives raise or lower the signal. In a few lines:
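Human umbilical vein endothelial cells co-cultured with peripheral blood mononuclear cells were exposed to compound for 24 h. M-CSF levels were measured by ELISA, and bidirectional curve fitting used DMSO as the negative control and baseline.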

Read-out in experiment [14]: Tissue Factor, F3 (gene 2152)
The experiment is described as follows: BSK_LPS_TissueFactor: BioMAP Diversity Plus: LPS Assay for Tissue Factor Biomarker Activity (AID 2283084). The settings on record: primary human HUVEC with PBMC; actives raise or lower the signal. In outline:
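Human umbilical vein endothelial cells co-cultured with peripheral blood mononuclear cells were dosed and stimulated with LPS. Cell-surface CD142 was quantified by ELISA at 24 h. Activity was fitted bidirectionally against DMSO baseline.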

Read-out in experiment [15]: Tumor necrosis factor (Homo sapiens) (UniProt P01375)
The experiment is described as follows: BSK_LPS_TNFa: BioMAP Diversity Plus: LPS Assay for Tumour Necrosis Factor alpha (TNFa) Biomarker Activity (AID 2283085).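 As to AC50: TNFa protein level quantified by ELISA in the co-culture.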 The settings on record: primary human HUVEC with PBMC; actives raise or lower the signal. In a few lines: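 TNFa was quantified by ELISA in LPS-activated co-cultures of human endothelial cells and PBMC, 24 h post-dosing. Both increases and decreases versus DMSO were fitted.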

Read-out in experiment [16]: Vascular cell adhesion molecule 1 (VCAM1), VCAM1 (gene 7412)
Put plainly: BSK_LPS_VCAM1: BioMAP Diversity Plus: LPS Assay for Vascular cell adhesion molecule 1 (VCAM1) Biomarker Activity (AID 2283086). The note with it: primary human HUVEC with PBMC; actives raise or lower the signal. In a few lines:
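VCAM-1 quantified by ELISA in an LPS-activated co-culture of human endothelial cells and peripheral blood mononuclear cells, read 24 h post-treatment. Fitted in both directions versus DMSO; parallel SRB staining flags overt cytotoxicity.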

Read-out in a further experiment: CD38, CD38 (gene 952)
The experiment is described as follows: BSK_SAg_CD38: BioMAP Diversity Plus: SAg Assay for CD38 Biomarker Activity (AID 2283087). The note with it: primary human HUVEC with PBMC; actives raise or lower the signal. In outline:
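CD38 quantified by ELISA (fluorescence) in a superantigen-activated endothelial cell–PBMC co-culture at 24 h post-dose. Activity fitted in both directions relative to DMSO; parallel SRB and Alamar Blue cytotoxicity read-outs.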

Read-out in the next experiment: CD69, CD69 (gene 969)
The experiment is described as follows: BSK_SAg_CD69: BioMAP Diversity Plus: SAg Assay for CD69 Biomarker Activity (AID 2283089). The note with it: primary human HUVEC with PBMC; actives raise or lower the signal. In a few lines:
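Primary human vascular co-culture (umbilical vein endothelium with peripheral blood mononuclear cells) exposed to test chemical for 24 h. CD69 levels quantified by fluorescence ELISA; DMSO served as negative control for bidirectional fitting.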

Read-out in experiment [17]: Monocyte Chemoattractant Protein-1 (MCP1), CCL2 (gene 6347)
The experiment is described as follows: BSK_SAg_MCP1: BioMAP Diversity Plus: SAg Assay for Monocyte Chemoattractant Protein-1 (MCP1) Biomarker Activity (AID 2283090). The settings on record: primary human HUVEC with PBMC; actives raise or lower the signal. In outline: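 Values derive from bidirectional fitting of ELISA-measured MCP1 against DMSO controls. Readings were taken 24 h after dosing human vascular endothelial cells co-cultured with peripheral blood mononuclear cells under superantigen stimulation.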

Read-out in experiment [18]: CD40, CD40 (gene 958)
Put plainly: BSK_SAg_CD40: BioMAP Diversity Plus: SAg Assay for CD40 Biomarker Activity (AID 2283088). The settings on record: primary human HUVEC with PBMC; actives raise or lower the signal. In outline:
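Human umbilical vein endothelial cells co-cultured with PBMC; CD40 levels measured by ELISA with fluorescence read-out 24 h after chemical dosing. Gain or loss of signal fitted bidirectionally against DMSO baseline.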

Chain of Tumor necrosis factor (Homo sapiens) (P01375 whole entry, looked up): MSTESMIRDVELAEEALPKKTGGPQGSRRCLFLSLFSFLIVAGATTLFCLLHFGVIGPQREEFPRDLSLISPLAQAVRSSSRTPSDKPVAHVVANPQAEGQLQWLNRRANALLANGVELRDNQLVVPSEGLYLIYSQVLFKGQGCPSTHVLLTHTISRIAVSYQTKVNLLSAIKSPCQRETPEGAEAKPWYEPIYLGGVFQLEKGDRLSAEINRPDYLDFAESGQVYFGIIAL
Chain of E-selectin (Homo sapiens) (P16581 whole entry, looked up): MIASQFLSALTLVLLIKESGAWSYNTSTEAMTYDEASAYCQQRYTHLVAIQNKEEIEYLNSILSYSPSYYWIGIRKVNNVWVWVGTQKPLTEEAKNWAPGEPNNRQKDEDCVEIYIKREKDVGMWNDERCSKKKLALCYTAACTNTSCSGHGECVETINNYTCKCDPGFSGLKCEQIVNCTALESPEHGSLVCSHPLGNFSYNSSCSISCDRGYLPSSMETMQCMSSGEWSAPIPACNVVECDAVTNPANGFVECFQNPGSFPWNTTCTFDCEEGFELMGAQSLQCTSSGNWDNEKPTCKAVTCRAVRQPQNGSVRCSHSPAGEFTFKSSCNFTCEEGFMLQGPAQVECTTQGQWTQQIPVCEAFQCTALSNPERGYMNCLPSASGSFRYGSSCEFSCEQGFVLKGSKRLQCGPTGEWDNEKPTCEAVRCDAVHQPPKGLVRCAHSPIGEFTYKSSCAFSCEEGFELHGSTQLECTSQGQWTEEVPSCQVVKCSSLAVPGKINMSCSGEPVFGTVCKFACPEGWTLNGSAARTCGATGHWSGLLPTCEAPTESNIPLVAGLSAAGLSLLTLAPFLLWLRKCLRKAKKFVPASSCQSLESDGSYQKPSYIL

Turning to `CCOP(=O)(NC(C)C)Oc1ccc(SC)c(C)c1` (stereo unspecified), the outcome is “inactive” in experiment [1]; “inactive” in experiment [2]; “inactive” in experiment [3]; “inactive” in experiment [4]; “inactive” in [5]; “inactive” with CD40, CD40 (gene 958) [6]. Further, the outcome in [7], in [8], in [9], in experiment [10], in experiment [11] and in [12] was inactive. Besides, the outcome in experiment [13] is “inactive”; in experiment [14], “inactive”; in experiment [15], “inactive”; in experiment [16], “inactive”; with CD38, CD38 (gene 952), “inactive”; with CD69, CD69 (gene 969), “inactive”. Besides, in experiment [17], the outcome was inactive.
With `CON=C(C(=O)OC)c1ccccc1CON=C(C)c1cccc(C(F)(F)F)c1`, the result in experiment [1], in experiment [2], in experiment [5], in [10], in [14] and in [16] was inactive. For the same compound, the AC50 (in general, the concentration giving half of the maximal activity seen) in [3] is 6.61 µM (active); in experiment [4], 3.97 µM (active); in the experiment with CD40, CD40 (gene 958) [6] it was 13.5 µM (active); in [7], 0.25 µM (active); in experiment [8], 3.35 µM (active); in [9], 6.96 µM (active). In addition, the AC50 was 2.93 µM (active) in [11]; 1.14 µM (active) in experiment [12]; 5.49 µM (active) in experiment [13]; 5.02 µM (active) in experiment [15]; 5.63 µM (active) with CD38, CD38 (gene 952); 4.09 µM (active) in experiment [17].
For the compound `C[Si](Cn1cncn1)(c1ccc(F)cc1)c1ccc(F)cc1`, the outcome in experiment [1], in experiment [2], in experiment [3], in experiment [4], in experiment [5] and in experiment [8] was inactive. Besides, the outcome in experiment [9], in experiment [10], in experiment [11], in [14], in [15] and in experiment [16] was inactive. Moreover, the outcome with CD69, CD69 (gene 969) was inactive. The AC50 in experiment [7] was 15 µM (active); in experiment [12], 1.62 µM (active); in experiment [13], 14.7 µM (active); in the experiment with CD38, CD38 (gene 952), 29.9 µM (active); in the experiment with CD40, CD40 (gene 958) [18], 27 µM (active); in experiment [17] it was 28.9 µM (active).
